Data taken from PubChem BioAssay.
Values without a mark were called inactive. Records with an inconclusive call do not appear. Active and inactive are the calls of the source. Unless noted, how the calls were made is not given here.

Tests used:
[1] = compounds altering circadian rhythm period length – cell-based, LOPAC library, luminescence reporter (AID 2774); conditions: circadian reporter cells, at 7 µM, actives lie on both sides;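 further: values are relative to mean of DMSO wells on each plate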
[2] = compounds altering viability of human ES cells (AID 493140); conditions: human embryonic stem cell survival screen; hits give high values;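 further: cells exposed to compounds for four days before counting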
[3] = target: ATP-dependent translocase ABCB1 (Homo sapiens) (UniProt P08183); assay: P-glycoprotein substrate transport blockade – cell-based (AID 377; in the data active means fluorescence slope change above about 50%); conditions: MDR1-expressing cells, fluorescent substrate accumulation slope; hits give high values; concentration not given here
Sequence of ATP-dependent translocase ABCB1 (Homo sapiens) (P08183 whole entry, looked up): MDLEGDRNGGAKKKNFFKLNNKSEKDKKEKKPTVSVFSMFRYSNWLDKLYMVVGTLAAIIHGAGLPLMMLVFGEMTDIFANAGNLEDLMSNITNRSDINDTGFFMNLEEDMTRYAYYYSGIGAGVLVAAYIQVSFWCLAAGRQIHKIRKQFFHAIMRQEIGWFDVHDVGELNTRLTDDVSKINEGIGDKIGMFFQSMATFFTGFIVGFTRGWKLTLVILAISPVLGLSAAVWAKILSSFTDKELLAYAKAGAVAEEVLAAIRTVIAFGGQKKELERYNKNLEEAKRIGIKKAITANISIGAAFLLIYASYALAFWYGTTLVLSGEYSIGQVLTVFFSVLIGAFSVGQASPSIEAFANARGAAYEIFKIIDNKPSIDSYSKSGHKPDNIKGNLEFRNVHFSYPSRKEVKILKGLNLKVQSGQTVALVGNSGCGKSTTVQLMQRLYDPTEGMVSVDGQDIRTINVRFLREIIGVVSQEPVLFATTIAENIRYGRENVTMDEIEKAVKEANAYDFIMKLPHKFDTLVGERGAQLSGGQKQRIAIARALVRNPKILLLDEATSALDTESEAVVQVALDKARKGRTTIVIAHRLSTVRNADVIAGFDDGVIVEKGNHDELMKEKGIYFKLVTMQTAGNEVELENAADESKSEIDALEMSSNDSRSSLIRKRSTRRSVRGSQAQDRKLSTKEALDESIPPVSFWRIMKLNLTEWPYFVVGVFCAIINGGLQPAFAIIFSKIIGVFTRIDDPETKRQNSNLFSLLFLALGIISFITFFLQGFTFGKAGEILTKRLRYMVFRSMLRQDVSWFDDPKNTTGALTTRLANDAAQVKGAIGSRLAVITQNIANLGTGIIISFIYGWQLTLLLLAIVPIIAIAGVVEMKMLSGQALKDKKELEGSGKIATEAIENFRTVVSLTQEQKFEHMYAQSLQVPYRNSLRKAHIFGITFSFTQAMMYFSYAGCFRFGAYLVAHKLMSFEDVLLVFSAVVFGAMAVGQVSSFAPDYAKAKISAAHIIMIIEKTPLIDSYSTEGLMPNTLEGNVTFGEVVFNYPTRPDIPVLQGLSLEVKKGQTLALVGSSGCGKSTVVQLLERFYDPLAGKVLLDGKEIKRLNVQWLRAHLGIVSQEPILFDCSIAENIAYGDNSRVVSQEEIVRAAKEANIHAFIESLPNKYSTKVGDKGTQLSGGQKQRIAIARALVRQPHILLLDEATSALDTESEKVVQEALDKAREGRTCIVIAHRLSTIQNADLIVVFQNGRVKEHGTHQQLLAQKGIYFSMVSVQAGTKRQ

| Compound | period change [1] [h] | survival [2] | fluorescence slope change [3] |
| --- | --- | --- | --- |
| CNC1(C)C2CCC(C2)C1(C)C (centres undefined) | 0.19 | 42 | – |
| CC(=O)[C@@]1(O)CC[C@H]2[C@@H]3C[C@H](C)C4=CC(=O)C=C[C@]4(C)[C@@]3(F)[C@@H](O)C[C@@]21C | – | 6.17 | 10.7% |
| Nc1ncnc2c1ncn2[C@@H]1O[C@H](COP(=O)(O)O)[C@@H](O)[C@H]1O | – | 7.33 | 73% (active) |
| Oc1ccc(OCc2ccccc2)cc1 | – | 3.58 | – |
| NC(N)=Nc1nc(CSCC/C(N)=N/S(N)(=O)=O)cs1 | -0.03 | 16.5 | – |
| CC(=O)OCC(=O)[C@@]1(O)[C@H](C)C[C@H]2[C@@H]3CCC4=CC(=O)C=C[C@]4(C)[C@@]3(F)[C@@H](O)C[C@@]21C | – | 16.5 | 109% (active) |
| CCOC(=O)n1ccn(C)c1=S | – | 11.8 | 99.3% (active) |
| COc1cc2nc(N3CCN(C(=O)C4CCCO4)CC3)nc(N)c2cc1OC (centres undefined) | 0.02 | 3.75 | – |
| COc1ccccc1N1CCN(CC(O)COc2cccc3ccccc23)CC1 (centres undefined) | 0.04 | 8.25 | – |
| CC1(C)NC(=O)N(c2ccc([N+](=O)[O-])c(C(F)(F)F)c2)C1=O | 0.085 | 0.917 | – |
| COc1cc2c3cc1Oc1cc(ccc1O)C[C@@H]1c4c(cc(OC)c(O)c4Oc4ccc(cc4)C[C@@H]3N(C)CC2)CC[N+]1(C)C | – | – | 8.4% |
| CC1(C)O[C@@H]2C[C@H]3[C@@H]4CCC5=CC(=O)CC[C@]5(C)[C@@]4(F)[C@@H](O)C[C@]3(C)[C@]2(C(=O)CCl)O1 | – | 5.5 | 26.3% |
| CC[N+](C)(C)Cc1ccccc1Br | 0.095 | 6.92 | – |
| CC1(C)O[C@@H]2C[C@H]3[C@@H]4C[C@H](F)C5=CC(=O)CC[C@]5(C)[C@H]4[C@@H](O)C[C@]3(C)[C@]2(C(=O)CO)O1 | – | 4.42 | – |
| CN1CCCCC1CCN1c2ccccc2Sc2ccc(S(C)=O)cc21 (centres undefined) | – | 3.42 | 54.4% (active) |
| Nc1ccc(S(=O)(=O)Nc2ccc(Cl)nn2)cc1 | – | 5.17 | -13.4% |
| CCc1oc2ccccc2c1C(=O)c1cc(Br)c(O)c(Br)c1 | – | 13.1 | 56.7% (active) |
| CN1CCN(C(c2ccccc2)c2ccccc2)CC1 | – | 4.58 | 59.4% (active) |
| C[n+]1cc2c3c(ccc2c2ccc4cc5c(cc4c21)OCO5)OCO3 | -0.18 | 1.33 | – |
| C[C@@H]1C[C@H]2[C@@H]3C[C@H](F)C4=CC(=O)C=C[C@]4(C)[C@@]3(F)[C@@H](O)C[C@]2(C)[C@@]1(O)C(=O)CO | – | 2.17 | 57.3% (active) |
| C[C@]12CC[C@@H]3c4ccc(O)cc4CC[C@H]3[C@@H]1CCC2=O | -0.125 | 2.5 | – |
| COc1ccc2nc(S(=O)Cc3ncc(C)c(OC)c3C)[nH]c2c1 (centres undefined) | – | 10.2 | 50.5% (active) |
| COc1cc(-c2ccc(=O)[nH]n2)ccc1OC(F)F | -0.1 | 1.92 | – |
| Cc1nccn1CC1CCc2c(c3ccccc3n2C)C1=O (centres undefined) | – | 36.2 | – |
